Calls of active or inactive are those of the source. Unless noted, how the calls were made is not given here.
Assays:
[1] = test system: Wnt5a (protein binding on small-molecule microarray); experiment: small molecules binding Wnt5a protein – biophysical, small-molecule microarray, 635/667 nm fluorescence, primary screen (AID 1142); settings: 635 nm fluorescence, higher = more signal;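 further: fluorescence read at 667 nm with signal to noise per printed feature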
[2] = ATP-based viability of Huh7 replicon cells – cell-based, CellTiter-Glo luminescence, basal, 48 h, cytotoxicity control for HCV replication inhibitor project, primary screen (AID 1143); settings: higher = more signal, called active from +8 up or from −8 down;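 further: Huh7 hepatoma cells carrying a hepatitis C replication reporter with no stimulus; test concentration not given here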
[3] = Pseudomonas biofilm growth suppression – PAO1 strain, BacTiter-Glo luminescence, LB-PBS, primary screen (AID 1144); settings: P. aeruginosa PAO1 biofilm, 12 h, higher = more signal
[4] = basal CRE-LacZ reporter activity in PC12 – cell-based, unstimulated, primary screen (AID 1145); settings: no forskolin, luminescence, 4.5 h, higher = more signal, called active from +8 up or from −8 down
[5] = forskolin-driven CRE-LacZ activity in PC12 – cell-based, CRE-LacZ reporter, forskolin-stimulated, primary screen (AID 1146); settings: luminescence, 4.5 h, higher = more signal, called active from +8 up or from −8 down;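 further: PC12 cells with 6xCRE LacZ reporter stimulated by forskolin 10 µM; beta-galactosidase reporter signal reflecting CREB driven transcription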
[6] = target: Streptavidin (Streptomyces avidinii) (UniProt P22629); experiment: compounds binding control protein streptavidin – biophysical, small-molecule microarray, 635/667 nm fluorescence, artefact control for SMM compound annotation, primary screen (AID 1147); settings: higher = more signal;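 further: signal reflects streptavidin binding to arrayed compounds as a control protein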
Sequence of Streptavidin (Streptomyces avidinii) (P22629 whole entry, looked up): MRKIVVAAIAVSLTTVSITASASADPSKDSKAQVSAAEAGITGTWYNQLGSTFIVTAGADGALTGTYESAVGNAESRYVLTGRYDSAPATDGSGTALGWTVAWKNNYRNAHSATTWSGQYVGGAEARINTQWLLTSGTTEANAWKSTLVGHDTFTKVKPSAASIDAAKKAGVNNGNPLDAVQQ

[7] = probe aInhba binding on compound microarray – biochemical, small-molecule microarray, 635/667 nm fluorescence, primary screen (AID 1148); settings: higher = more signal;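 further: score merges 667nm spot fluorescence with signal-to-noise for antibody binding to printed compounds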
Torsin-1A (Homo sapiens) [8] = target: Torsin-1A (Homo sapiens) (UniProt O14656); experiment: TOR1A wild-type binding on microarray – cell lysate, small-molecule microarray, lysate, 635/667 nm, primary screen (AID 1149); settings: COS7 hTOR1A-WT lysate, 635 nm fluorescence, higher = more signal
Sequence of Torsin-1A (Homo sapiens) (O14656 whole entry, looked up): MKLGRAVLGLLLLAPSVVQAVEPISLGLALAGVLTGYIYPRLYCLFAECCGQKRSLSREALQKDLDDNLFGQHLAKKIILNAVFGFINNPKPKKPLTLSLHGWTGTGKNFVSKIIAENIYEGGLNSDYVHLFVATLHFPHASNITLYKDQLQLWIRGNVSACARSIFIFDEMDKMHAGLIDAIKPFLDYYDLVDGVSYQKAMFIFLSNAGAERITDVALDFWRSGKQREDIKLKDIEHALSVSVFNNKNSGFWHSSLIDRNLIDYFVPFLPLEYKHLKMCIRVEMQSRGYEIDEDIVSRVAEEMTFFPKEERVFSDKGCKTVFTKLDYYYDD

Torsin-1A (Homo sapiens) [9] = target: Torsin-1A (Homo sapiens) (UniProt O14656); experiment: torsin A mutant lysate binding on microarrays – cell lysate, small-molecule microarray, COS7 lysate, 635/667 nm fluorescence, primary screen (AID 1150); settings: COS7 hTOR1A mutant lysate, 635 nm fluorescence, higher = more signal;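 further: score pools 667 nm emission and signal to noise measuring lysate protein binding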
[10] = test system: Sonic hedgehog protein (Shh); experiment: Sonic hedgehog microarray binding compounds – biochemical, small-molecule microarray, 635/667 nm fluorescence, primary screen (AID 1151); settings: 635 nm fluorescence, higher = more signal;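 further: Shh protein binding to compounds spotted on small-molecule microarray slides; score combines spot fluorescence intensity with signal-to-noise across triplicate slides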
[11] = optical density shifts of acrAB sulA E. coli – strain DRC41, OD650, 48 h, E. coli filamentation inducer project, primary screen (AID 1152); settings: higher = more signal, called active from +8 up or from −8 down;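 further: E. coli MC1000 strain DRC41 lacking acrAB efflux pump and sulA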
[12] = probe aLefty1 binding on compound microarray – biochemical, small-molecule microarray, 635/667 nm fluorescence, primary screen (AID 1153); settings: higher = more signal;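 further: score merges spot fluorescence with signal-to-noise ratio from the scanned slide images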
[13] = plasmodial surface anion channel blockers, osmotic lysis – cell-based, P. falciparum Indochina, OD700, 1 h, primary screen (AID 1154); settings: P. falciparum Indochina infected RBC osmotic lysis, higher = more signal, called active from +8 up or from −8 down
[14] = plasmodial surface anion channel blockers, osmotic lysis – cell-based, P. falciparum Indochina, OD700, 2 h, primary screen (AID 1155);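 further: lysis reports solute entry through the parasite surface anion channel PSAC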; settings: P. falciparum Indochina infected erythrocytes, higher = more signal, called active from +8 up or from −8 down
[15] = changes in parasitized red cell lysis, either direction – P. falciparum Indochina, OD700, 3 h, PSAC antagonist project, primary screen (AID 1156); settings: P. falciparum-infected erythrocytes, osmotic lysis, higher = more signal, called active from +8 up or from −8 down
[16] = plasmodial surface anion channel blockers, osmotic lysis – cell-based, P. falciparum Indochina, OD700, 18 h, primary screen (AID 1157); settings: P. falciparum Indochina infected erythrocytes, osmotic lysis OD700, 18 h; higher = more signal, called active from +8 up or from −8 down
[17] = S6 kinase pathway phospho-S6 level changes – cell-based, A549, cytoblot, luminescence, serum-stimulated, primary screen (AID 1158); settings: 5 h, higher = more signal;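 further: serum-stimulated A549 lung adenocarcinoma cells; signal is phosphorylated S6 detected by cytoblot immunostaining with HRP secondary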
[18] = target: NADPH oxidase 2 (Homo sapiens) (UniProt P04839); experiment: compounds shifting NOX2 Amplex Red fluorescence – cell-based, HEK293-NOX2, PMA-stimulated, NOX inhibitor project, primary screen (AID 1159); settings: 45 min, higher = more signal, called active from +8 up or from −8 down; further: test concentration not given here
Sequence of NADPH oxidase 2 (Homo sapiens) (P04839 whole entry, looked up): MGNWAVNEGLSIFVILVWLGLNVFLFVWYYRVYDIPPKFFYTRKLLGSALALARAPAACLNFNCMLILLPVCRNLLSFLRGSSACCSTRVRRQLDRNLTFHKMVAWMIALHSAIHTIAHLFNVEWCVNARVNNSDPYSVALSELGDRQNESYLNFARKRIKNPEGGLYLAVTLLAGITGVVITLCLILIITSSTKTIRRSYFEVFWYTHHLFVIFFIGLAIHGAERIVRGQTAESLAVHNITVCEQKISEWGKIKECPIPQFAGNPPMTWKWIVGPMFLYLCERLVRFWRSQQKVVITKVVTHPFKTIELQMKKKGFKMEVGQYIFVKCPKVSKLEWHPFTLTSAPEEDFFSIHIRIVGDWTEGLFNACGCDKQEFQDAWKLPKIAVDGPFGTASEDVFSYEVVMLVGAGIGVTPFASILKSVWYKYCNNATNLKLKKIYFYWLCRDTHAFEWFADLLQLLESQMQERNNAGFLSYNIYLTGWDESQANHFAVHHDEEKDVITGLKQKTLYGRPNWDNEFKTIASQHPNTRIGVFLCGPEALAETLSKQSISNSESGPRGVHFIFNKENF

[19] = target: NADPH oxidase 4 (Homo sapiens) (UniProt Q9NPH5); experiment: compounds shifting NOX4 Amplex Red fluorescence – cell-based, HEK293-NOX4, tetracycline-induced, NOX inhibitor project, primary screen (AID 1160); settings: HEK293-NOX4, Amplex Red H2O2 fluorescence, 45 min; higher = more signal, called active from +8 up or from −8 down
Sequence of NADPH oxidase 4 (Homo sapiens) (Q9NPH5 whole entry, looked up): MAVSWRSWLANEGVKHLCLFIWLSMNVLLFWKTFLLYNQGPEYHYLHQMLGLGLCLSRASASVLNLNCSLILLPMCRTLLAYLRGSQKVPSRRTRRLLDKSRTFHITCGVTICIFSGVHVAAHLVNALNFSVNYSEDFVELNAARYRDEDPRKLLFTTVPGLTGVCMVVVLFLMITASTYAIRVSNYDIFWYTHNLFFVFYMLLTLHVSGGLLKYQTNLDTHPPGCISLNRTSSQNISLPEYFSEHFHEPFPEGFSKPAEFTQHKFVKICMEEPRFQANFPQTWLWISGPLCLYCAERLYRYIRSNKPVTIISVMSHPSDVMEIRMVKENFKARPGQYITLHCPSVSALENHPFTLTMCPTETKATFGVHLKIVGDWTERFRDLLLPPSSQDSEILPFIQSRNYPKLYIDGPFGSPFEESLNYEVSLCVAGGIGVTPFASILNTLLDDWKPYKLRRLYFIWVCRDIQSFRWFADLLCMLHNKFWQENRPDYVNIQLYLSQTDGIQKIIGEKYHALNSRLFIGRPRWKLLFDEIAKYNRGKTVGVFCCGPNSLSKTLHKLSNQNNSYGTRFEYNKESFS

[20] = target: NADPH oxidase 5 (Homo sapiens) (UniProt Q96PH1); experiment: compounds shifting NOX5 Amplex Red fluorescence – cell-based, HEK293-NOX5, NOX inhibitor project, primary screen (AID 1161); settings: HEK293-NOX5, ionomycin, 45 min, higher = more signal
Sequence of NADPH oxidase 5 (Homo sapiens) (Q96PH1 whole entry, looked up): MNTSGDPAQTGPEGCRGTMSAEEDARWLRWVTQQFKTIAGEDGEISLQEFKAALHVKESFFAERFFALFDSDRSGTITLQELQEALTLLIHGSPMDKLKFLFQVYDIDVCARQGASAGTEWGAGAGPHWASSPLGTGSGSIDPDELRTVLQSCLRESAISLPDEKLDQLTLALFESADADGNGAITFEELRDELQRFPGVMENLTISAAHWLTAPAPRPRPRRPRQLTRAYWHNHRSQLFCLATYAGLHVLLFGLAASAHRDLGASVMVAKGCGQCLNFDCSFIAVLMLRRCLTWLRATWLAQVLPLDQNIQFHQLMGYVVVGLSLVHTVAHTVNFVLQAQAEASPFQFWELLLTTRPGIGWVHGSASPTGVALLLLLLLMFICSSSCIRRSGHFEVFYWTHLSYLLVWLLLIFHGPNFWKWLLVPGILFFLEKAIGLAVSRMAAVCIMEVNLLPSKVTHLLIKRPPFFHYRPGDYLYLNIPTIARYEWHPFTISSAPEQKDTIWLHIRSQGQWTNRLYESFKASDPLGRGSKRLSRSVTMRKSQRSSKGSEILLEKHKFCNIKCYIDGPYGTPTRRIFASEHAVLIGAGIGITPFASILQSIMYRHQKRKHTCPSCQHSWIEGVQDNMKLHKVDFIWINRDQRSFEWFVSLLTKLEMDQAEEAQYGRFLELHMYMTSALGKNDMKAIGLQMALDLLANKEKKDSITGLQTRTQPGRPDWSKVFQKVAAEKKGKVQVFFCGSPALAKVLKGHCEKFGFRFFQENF

| Structure (SMILES) | composite z-score [1] | z-score [2] | z-score [3] | z-score [4] | z-score [5] | composite z-score [6] | composite z-score [7] | composite z-score (Torsin-1A (Homo sapiens) [8]) | composite z-score (Torsin-1A (Homo sapiens) [9]) | composite z-score [10] | z-score [11] | composite z-score [12] | z-score [13] | z-score [14] | z-score [15] | z-score [16] | z-score [17] | z-score [18] | z-score [19] | z-score [20] |
| --- | --- | --- | --- | --- | --- | --- | --- | --- | --- | --- | --- | --- | --- | --- | --- | --- | --- | --- | --- | --- |
| CON=Cc1ccc(C(=O)N2[C@H](c3ccc(C)cc3)[C@@H](C)CC[C@H]2C(=O)OC)cc1 | -0.0731 | -1.63 (inactive) | -0.183 (inactive) | 0.336 (inactive) | -0.158 (inactive) | 0.651 | 0.0398 | 0.144 | 0.568 | 0.441 | -0.134 (inactive) | -0.147 | 1.65 (inactive) | 1.25 (inactive) | 0.0014 (inactive) | 1.1 (inactive) | -0.0424 | -0.88 (inactive) | -0.304 (inactive) | -0.376 |
| CO[C@H]1COC(=O)CCC[C@@H](C)[C@H](OC)COC(=O)[C@@H]2CCCN2C(=O)CC=C[C@@H]1C | 0.236 | -0.717 (inactive) | 0.55 (inactive) | -0.385 (inactive) | -0.0072 (inactive) | -0.44 | -0.101 | 2.64 | 1.05 | 2.06 | -0.704 (inactive) | -0.005 | -1.11 (inactive) | -1.08 (inactive) | -0.186 (inactive) | -0.939 (inactive) | -0.112 | -0.336 (inactive) | -0.00577 (inactive) | 0.282 |
| COc1ccc(O[C@H]2C=C[C@@H](c3ccccc3)O[C@@H]2CON=C(C)CCN2CCc3nc(-c4ccccc4)c(-c4ccccc4)cc3C2)cc1 | -0.193 | -0.203 (inactive) | -0.18 (inactive) | 1.62 (inactive) | 0.703 (inactive) | 0.852 | -0.0719 | -0.449 | -0.199 | 0.194 | -1.59 (inactive) | -0.101 | 2.48 (inactive) | 1.25 (inactive) | 0.855 (inactive) | 0.71 (inactive) | -0.0313 | 0.168 (inactive) | 0.00405 (inactive) | -0.434 |
| CON=C1[C@H]2CCn3c(=O)n(-c4ccccc4)c(=O)n3[C@H]2[C@H](O)[C@@H]2O[C@H]12 | 0.0275 | 0.653 (inactive) | -0.633 (inactive) | 1.55 (inactive) | 0.236 (inactive) | 0.0011 | -0.268 | 0.144 | 0.606 | 0.435 | -1.04 (inactive) | -0.108 | -0.713 (inactive) | -1.53 (inactive) | -0.801 (inactive) | -1.77 (inactive) | 1.56 | 0.0197 (inactive) | 0.3 (inactive) | 1.26 |
| COC(=O)CC=C[C@@H](C)[C@@H](C=NO[C@H](C)c1cn([C@H](CO)Cc2ccccc2)nn1)OC | 0.247 | -0.742 (inactive) | 0.226 (inactive) | 0.359 (inactive) | 0.303 (inactive) | 0.21 | -0.128 | 1.09 | 1.78 | 1.08 | -0.36 (inactive) | -0.104 | 0.727 (inactive) | 0.0995 (inactive) | -0.721 (inactive) | 0.0239 (inactive) | -0.505 | 0.824 (inactive) | 0.541 (inactive) | 0.299 |
| O=C1[C@H]2[C@H]3[C@H](O)[C@H](O)CC(=NOCc4ccccc4)[C@@H]3CC[C@H]2C(=O)N1C[C@@H]1CCCO1 | 0.0388 | 0.379 (inactive) | -0.614 (inactive) | -0.115 (inactive) | 0.105 (inactive) | 0.632 | -0.157 | 0.304 | 0.198 | 0.317 | 0.516 (inactive) | -0.28 | -0.132 (inactive) | 0.141 (inactive) | -0.335 (inactive) | 0.305 (inactive) | -0.0701 | 0.434 (inactive) | 0.531 (inactive) | 0.102 |
| CON=CC[C@@H]1C=C[C@H](OC(C)=O)[C@@H](COC(C)=O)O1 | 0.474 | 0.544 (inactive) | 0.667 (inactive) | -0.403 (inactive) | 0.46 (inactive) | -0.0091 | 0.102 | 0.611 | 0.592 | 0.783 | -2.1 (inactive) | 0.171 | 0.0262 (inactive) | 0.0956 (inactive) | -0.833 (inactive) | 0.245 (inactive) | -0.841 | 0.0851 (inactive) | -0.0561 (inactive) | -0.107 |
| O=C1CCCC=C1C(O)CCCCBr (stereo not given) | 0.0756 | -3.99 (inactive) | -0.548 (inactive) | 1.37 (inactive) | 27 (active) | 1.51 | -0.0523 | 0.201 | 0.686 | 0.333 | 0.549 (inactive) | 0.155 | 3.79 (inactive) | 1.15 (inactive) | 1.02 (inactive) | 0.759 (inactive) | 0.231 | -0.772 (inactive) | 0.241 (inactive) | -0.921 |
| CCC1=NOC(CCC2CC(OC(=O)NCc3cccc4c3OCO4)CC3(CCCC(COC(=O)NCCc4ccccc4OC)O3)O2)C1 (stereo not given) | 0.196 | -0.491 (inactive) | 0.249 (inactive) | 1.46 (inactive) | 0.214 (inactive) | 0.72 | -0.152 | -0.0106 | 0.778 | 0.157 | 0.572 (inactive) | -0.0573 | 15.9 (active) | 2.99 (inactive) | -0.501 (inactive) | 0.568 (inactive) | 0.0314 | 0.642 (inactive) | -0.115 (inactive) | 0.0819 |

Reference: PubChem BioAssay
